From the supplement of paper PMC10849652
Targets with a hit are over-represented here; the source holds about 8,800 in all. About 0.5% of all pairs of compound and target were hits.

compound: CCCS(=O)(=O)Nc1ccc(F)c(C(=O)c2c[nH]c3ncc(Cl)cc23)c1F; test: log2 fold change, soluble protein after heating vs DMSO (PISA); higher = thermal stabilisation; K562 lysate, 10 uM; active = over 0.2 and 3.5 SD of the protein, either way, in both replicates (recomputed)
Procedure, shortened: (§1)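 Quantification was by TMTpro 16plex LC-MS/MS with equalised channel sums, applied to the supernatant after 21,000xg for 90 min. Samples were crude K562 extract at 1 mg/mL protein in PBS pH 7.4 with 1 mM MgCl2, treated with 10 μM compound for 30 min, heated for 3 min across 48°C-58°C, pooled and brought to 0.5% NP-40 at 4°C. Values are log-two fold changes in thermal stability relative to solvent controls, from duplicates.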

UniProt O14880, sequence (O14880 whole entry, looked up): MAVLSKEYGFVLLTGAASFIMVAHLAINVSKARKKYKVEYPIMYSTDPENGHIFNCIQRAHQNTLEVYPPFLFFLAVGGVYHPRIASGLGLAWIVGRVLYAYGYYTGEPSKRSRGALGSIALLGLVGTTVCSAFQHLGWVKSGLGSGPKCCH
UniProt Q9NZL9, sequence (Q9NZL9 whole entry, looked up): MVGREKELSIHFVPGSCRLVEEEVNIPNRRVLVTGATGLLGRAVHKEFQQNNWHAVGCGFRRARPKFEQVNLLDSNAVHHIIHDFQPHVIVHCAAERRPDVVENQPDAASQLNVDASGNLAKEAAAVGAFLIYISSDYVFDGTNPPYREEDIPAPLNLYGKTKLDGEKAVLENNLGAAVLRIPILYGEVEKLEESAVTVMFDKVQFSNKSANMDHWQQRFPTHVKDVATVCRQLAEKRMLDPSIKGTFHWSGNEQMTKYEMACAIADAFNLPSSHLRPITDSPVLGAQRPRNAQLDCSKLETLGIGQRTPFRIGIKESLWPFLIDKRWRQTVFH
UniProt Q86V48, sequence (Q86V48 whole entry, looked up): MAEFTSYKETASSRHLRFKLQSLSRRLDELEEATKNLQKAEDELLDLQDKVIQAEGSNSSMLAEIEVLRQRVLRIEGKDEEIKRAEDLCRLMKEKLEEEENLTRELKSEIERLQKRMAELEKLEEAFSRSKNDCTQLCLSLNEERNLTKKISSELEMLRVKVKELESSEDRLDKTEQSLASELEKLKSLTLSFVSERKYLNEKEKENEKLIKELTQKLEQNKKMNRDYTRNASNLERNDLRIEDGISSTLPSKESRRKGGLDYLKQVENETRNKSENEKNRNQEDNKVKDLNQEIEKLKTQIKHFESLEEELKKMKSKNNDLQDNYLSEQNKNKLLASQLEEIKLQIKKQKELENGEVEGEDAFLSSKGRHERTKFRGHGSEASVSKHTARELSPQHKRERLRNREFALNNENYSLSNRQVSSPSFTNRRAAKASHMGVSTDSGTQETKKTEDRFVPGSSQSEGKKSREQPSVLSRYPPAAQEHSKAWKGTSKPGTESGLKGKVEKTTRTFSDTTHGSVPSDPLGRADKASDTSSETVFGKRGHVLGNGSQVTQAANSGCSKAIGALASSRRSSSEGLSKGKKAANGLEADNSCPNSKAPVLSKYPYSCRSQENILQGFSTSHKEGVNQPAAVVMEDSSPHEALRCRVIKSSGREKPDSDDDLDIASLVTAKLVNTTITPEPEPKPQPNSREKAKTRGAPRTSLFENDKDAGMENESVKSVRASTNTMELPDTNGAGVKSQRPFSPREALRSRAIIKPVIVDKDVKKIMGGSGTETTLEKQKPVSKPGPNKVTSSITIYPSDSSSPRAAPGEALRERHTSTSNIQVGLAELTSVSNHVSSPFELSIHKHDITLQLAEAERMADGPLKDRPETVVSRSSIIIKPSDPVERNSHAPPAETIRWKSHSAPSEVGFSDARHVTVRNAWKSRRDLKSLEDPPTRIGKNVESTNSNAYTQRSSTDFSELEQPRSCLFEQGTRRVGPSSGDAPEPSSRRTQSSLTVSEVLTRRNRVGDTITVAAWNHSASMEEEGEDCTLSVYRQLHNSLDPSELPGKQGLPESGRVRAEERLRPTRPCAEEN
UniProt Q96IZ6, sequence (Q96IZ6 whole entry, looked up): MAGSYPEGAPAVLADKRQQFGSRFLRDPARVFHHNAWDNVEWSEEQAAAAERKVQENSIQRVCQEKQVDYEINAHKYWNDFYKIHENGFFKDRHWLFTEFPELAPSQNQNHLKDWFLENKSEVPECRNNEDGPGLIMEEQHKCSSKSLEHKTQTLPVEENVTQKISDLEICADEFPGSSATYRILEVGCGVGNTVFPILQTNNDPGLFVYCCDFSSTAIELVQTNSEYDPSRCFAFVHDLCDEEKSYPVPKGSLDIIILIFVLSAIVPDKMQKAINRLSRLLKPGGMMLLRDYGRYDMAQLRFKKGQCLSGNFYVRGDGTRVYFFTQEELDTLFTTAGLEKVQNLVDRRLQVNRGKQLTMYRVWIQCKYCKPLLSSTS
UniProt O00629, sequence (O00629 whole entry, looked up): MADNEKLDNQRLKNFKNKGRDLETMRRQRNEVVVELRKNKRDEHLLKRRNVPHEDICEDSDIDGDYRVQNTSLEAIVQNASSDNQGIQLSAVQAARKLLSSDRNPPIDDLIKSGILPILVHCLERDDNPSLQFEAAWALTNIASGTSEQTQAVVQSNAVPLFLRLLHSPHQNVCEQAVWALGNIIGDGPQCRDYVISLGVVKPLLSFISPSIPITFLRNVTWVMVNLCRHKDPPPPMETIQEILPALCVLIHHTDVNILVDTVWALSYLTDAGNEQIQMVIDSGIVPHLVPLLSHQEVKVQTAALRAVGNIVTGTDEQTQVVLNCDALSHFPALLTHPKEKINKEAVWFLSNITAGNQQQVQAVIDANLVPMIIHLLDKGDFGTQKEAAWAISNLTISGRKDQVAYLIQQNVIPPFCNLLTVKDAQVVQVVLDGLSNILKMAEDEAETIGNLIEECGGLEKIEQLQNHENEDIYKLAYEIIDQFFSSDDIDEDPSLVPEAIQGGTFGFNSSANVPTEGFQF
UniProt Q13601, sequence (Q13601 whole entry, looked up): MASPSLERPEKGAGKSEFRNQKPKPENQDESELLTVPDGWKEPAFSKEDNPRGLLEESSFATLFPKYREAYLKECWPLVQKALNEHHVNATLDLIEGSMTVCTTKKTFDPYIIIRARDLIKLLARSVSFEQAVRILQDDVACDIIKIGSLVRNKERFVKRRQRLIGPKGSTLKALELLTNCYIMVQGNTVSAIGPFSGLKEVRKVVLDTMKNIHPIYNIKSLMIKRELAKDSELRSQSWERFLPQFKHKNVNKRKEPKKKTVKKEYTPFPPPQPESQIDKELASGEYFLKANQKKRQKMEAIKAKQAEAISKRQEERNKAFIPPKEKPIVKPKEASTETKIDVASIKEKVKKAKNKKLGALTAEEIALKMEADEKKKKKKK
UniProt O95239, sequence (O95239 whole entry, looked up): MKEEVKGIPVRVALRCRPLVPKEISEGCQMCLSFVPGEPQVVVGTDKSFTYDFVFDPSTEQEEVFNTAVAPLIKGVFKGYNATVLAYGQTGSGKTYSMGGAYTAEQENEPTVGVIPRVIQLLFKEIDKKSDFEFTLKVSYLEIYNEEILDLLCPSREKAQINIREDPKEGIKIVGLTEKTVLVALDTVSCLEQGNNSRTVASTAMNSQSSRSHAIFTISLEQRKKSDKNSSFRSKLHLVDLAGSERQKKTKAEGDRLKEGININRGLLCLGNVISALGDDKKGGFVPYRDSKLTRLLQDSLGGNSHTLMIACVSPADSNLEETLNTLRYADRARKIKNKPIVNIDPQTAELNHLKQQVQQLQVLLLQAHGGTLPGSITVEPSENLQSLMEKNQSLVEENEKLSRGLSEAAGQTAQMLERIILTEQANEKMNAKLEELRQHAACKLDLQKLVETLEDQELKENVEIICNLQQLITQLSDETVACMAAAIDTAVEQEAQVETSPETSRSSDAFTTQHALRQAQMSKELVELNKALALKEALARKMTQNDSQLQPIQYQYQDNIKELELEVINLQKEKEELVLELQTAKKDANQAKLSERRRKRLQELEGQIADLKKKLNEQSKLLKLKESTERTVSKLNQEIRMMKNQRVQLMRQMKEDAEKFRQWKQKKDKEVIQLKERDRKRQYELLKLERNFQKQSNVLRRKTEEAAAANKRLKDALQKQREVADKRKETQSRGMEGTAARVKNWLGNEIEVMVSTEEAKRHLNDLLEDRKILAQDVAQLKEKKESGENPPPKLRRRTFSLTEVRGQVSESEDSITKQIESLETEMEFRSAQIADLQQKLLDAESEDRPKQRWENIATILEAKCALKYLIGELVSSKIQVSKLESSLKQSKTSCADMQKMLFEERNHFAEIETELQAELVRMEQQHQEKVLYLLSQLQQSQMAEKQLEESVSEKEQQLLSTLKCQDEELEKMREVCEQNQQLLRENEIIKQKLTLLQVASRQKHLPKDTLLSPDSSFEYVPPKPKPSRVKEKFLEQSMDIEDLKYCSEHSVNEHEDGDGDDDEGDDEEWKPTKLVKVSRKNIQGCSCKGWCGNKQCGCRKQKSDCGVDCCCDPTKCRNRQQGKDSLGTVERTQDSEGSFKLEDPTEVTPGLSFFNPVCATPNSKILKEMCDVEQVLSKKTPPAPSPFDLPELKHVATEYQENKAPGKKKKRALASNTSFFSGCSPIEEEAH
UniProt Q9H0B6, sequence (Q9H0B6 whole entry, looked up): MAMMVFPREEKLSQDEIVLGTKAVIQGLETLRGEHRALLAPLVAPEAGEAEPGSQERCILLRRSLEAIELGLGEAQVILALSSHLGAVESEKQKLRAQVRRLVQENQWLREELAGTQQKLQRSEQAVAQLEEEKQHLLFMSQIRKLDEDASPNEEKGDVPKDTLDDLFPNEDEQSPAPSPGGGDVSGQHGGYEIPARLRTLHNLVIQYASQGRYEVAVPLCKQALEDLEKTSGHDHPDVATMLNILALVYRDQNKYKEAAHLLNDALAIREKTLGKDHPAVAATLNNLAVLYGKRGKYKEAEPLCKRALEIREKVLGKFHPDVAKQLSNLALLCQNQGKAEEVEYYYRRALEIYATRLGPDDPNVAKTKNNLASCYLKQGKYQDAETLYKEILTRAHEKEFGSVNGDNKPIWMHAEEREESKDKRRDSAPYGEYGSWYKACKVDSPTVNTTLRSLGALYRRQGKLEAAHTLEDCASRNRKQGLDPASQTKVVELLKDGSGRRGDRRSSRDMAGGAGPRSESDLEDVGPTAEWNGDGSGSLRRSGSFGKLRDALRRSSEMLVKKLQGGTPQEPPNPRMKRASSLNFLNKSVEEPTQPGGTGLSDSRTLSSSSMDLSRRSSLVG
UniProt Q7Z3D4, sequence (Q7Z3D4 whole entry, looked up): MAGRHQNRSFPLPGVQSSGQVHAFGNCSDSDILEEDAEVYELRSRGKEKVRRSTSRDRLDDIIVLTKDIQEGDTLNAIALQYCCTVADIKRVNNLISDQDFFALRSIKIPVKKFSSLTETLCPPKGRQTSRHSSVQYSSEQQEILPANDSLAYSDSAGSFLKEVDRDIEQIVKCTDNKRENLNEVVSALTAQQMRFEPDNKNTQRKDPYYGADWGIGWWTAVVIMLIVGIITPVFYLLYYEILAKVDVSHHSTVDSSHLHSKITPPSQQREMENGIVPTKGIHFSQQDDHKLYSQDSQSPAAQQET

log2 fold change, inactive:
MED16 (UniProt Q9Y2X0) 0.008, LAP3 (UniProt P28838) 0.024, LUZP1 (UniProt Q86V48) 0.003, KSR1 (UniProt Q8IVT5) 0.049, LTN1 isoform 3 (UniProt O94822) 0.022, MAP2K3 isoform 3 (UniProt P46734) -0.042, MRPL46 (UniProt Q9H2W6) -0.001, MCU (UniProt Q8NE86) 0.017, KIF14 (UniProt Q15058) 0.021, KIF15 (UniProt Q9NS87) 0.045, MAP3K4 (UniProt Q9Y6R4) 0.007, LIMS1 isoform 3 (UniProt P48059) -0.006, KIF11 (UniProt P52732) 0.003, KIFC1 (UniProt Q9BW19) 0.037, MAT2B (UniProt Q9NZL9) 0.016, MFF isoform 2 (UniProt Q9GZY8) 0.027, KPNA2 (UniProt P52292) 0, MED8 isoform 2 (UniProt Q96G25) 0.018, MAPK8 isoform 3 (UniProt P45983) 0.022, MGST3 (UniProt O14880) 0.01, KIF4A (UniProt O95239) 0.035, MPP1 (UniProt Q00013) -0.005, MAP4 (UniProt E7EVA0) 0.01, LARS2 (UniProt Q15031) 0.007, LIMK2 isoform 3 (UniProt P53671) 0.046, KPNA4 (UniProt O00629) 0.017, MAP7D3 (UniProt Q8IWC1) -0.039, METTL7A (UniProt Q9H8H3) 0.056, LYN (UniProt P07948) 0.05, LUC7L (UniProt Q9NQ29) -0.014, LYSMD3 (UniProt Q7Z3D4) -0.05, KRR1 (UniProt Q13601) 0.01, METTL2A (UniProt Q96IZ6) 0.058, MARK3 (UniProt P27448) 0.036, MLH1 (UniProt P40692) -0.039, KLC2 (UniProt Q9H0B6) 0.042, MCCC1 (UniProt Q96RQ3) 0.009, MAPK3 (UniProt P27361) -0.024, MITD1 (UniProt Q8WV92) 0.001

compound: CCN(CCCOc1ccc2c(Nc3cc(CC(=O)Nc4cccc(F)c4)[nH]n3)ncnc2c1)CCOP(=O)(O)O [barasertib]; test: as above
Procedure, shortened: as §1

log2 fold change, inactive:
MED16 (UniProt Q9Y2X0) -0.113, LAP3 (UniProt P28838) -0.002, LUZP1 (UniProt Q86V48) 0.013, KSR1 (UniProt Q8IVT5) -0.022, LTN1 isoform 3 (UniProt O94822) 0.034, MAP2K3 isoform 3 (UniProt P46734) 0.032, MRPL46 (UniProt Q9H2W6) -0.015, MCU (UniProt Q8NE86) 0.077, KIF14 (UniProt Q15058) 0.143, KIF15 (UniProt Q9NS87) 0.016, MAP3K4 (UniProt Q9Y6R4) 0.107, LIMS1 isoform 3 (UniProt P48059) 0.014, KIF11 (UniProt P52732) 0.023, KIFC1 (UniProt Q9BW19) 0.002, MAT2B (UniProt Q9NZL9) 0.001, MFF isoform 2 (UniProt Q9GZY8) 0.027, KPNA2 (UniProt P52292) 0.05, MED8 isoform 2 (UniProt Q96G25) 0.081, MAPK8 isoform 3 (UniProt P45983) 0.007, MGST3 (UniProt O14880) -0.056, KIF4A (UniProt O95239) -0.02, MPP1 (UniProt Q00013) -0.014, MAP4 (UniProt E7EVA0) 0.04, LARS2 (UniProt Q15031) 0.077, LIMK2 isoform 3 (UniProt P53671) -0.062, KPNA4 (UniProt O00629) -0.089, MAP7D3 (UniProt Q8IWC1) -0.031, METTL7A (UniProt Q9H8H3) -0.123, LYN (UniProt P07948) 0.258, LUC7L (UniProt Q9NQ29) 0.024, LYSMD3 (UniProt Q7Z3D4) -0.003, KRR1 (UniProt Q13601) 0.026, METTL2A (UniProt Q96IZ6) 0.023, MARK3 (UniProt P27448) -0.001, MLH1 (UniProt P40692) 0.014, KLC2 (UniProt Q9H0B6) 0.042, MCCC1 (UniProt Q96RQ3) 0.015, MAPK3 (UniProt P27361) -0.026, MITD1 (UniProt Q8WV92) 0.057
